Measurements from PubChem BioAssay (NCI).
Where “and” joins values, the source holds several entries; their conditions need not be identical. Equal values may be shown once. This is part of a sample that, as a whole, favours compounds with a hit. Of some 83,000 tested, about 20% had one in any assay.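 A percent growth of 40 corresponds to 60% growth inhibition; 0 means no net growth; -100 means all cells died. Active threshold: below 10.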 A number with no mark means an inactive call. Calls of active or inactive are those of the source.

Key:
Assay in all cases: NCI-60 one-dose screen, 48 h (100 = growth as untreated, 0 = no growth, -100 = all killed)
Conditions in all cases: 10 µM unless noted
NCI-H23 lung = system: NCI-H23 lung
NCI-H226 lung = system: NCI-H226 lung
NCI-H322M lung = system: NCI-H322M lung
HOP-62 NSCLC = system: HOP-62 NSCLC
NCI-H460 lung = system: NCI-H460 lung
HOP-92 NSCLC = system: HOP-92 NSCLC
NCI-H522 lung = system: NCI-H522 lung
A549/ATCC NSCLC = system: A549/ATCC NSCLC
786-0 renal = system: 786-0 renal
COLO 205 colon = system: COLO 205 colon
DU-145 prostate = system: DU-145 prostate
K-562 leukemia = system: K-562 leukemia
MALME-3M melanoma = system: MALME-3M melanoma
MDA-MB-231 breast = system: MDA-MB-231 breast
RXF 393 renal = system: RXF 393 renal
SF-268 CNS = system: SF-268 CNS
SF-295 CNS = system: SF-295 CNS
SF-539 CNS = system: SF-539 CNS
UACC-257 melanoma = system: UACC-257 melanoma
M14 melanoma = system: M14 melanoma

| Structure (SMILES) | growth (NCI-H23 lung) | growth (NCI-H226 lung) | growth (NCI-H322M lung) | growth (HOP-62 NSCLC) | growth (NCI-H460 lung) | growth (HOP-92 NSCLC) | growth (NCI-H522 lung) | growth (A549/ATCC NSCLC) | growth (786-0 renal) | growth (COLO 205 colon) | growth (DU-145 prostate) | growth (K-562 leukemia) | growth (MALME-3M melanoma) | growth (MDA-MB-231 breast) | growth (RXF 393 renal) | growth (SF-268 CNS) | growth (SF-295 CNS) | growth (SF-539 CNS) | growth (UACC-257 melanoma) | growth (M14 melanoma) |
| --- | --- | --- | --- | --- | --- | --- | --- | --- | --- | --- | --- | --- | --- | --- | --- | --- | --- | --- | --- | --- |
| Nc1ccccc1SC1CC(=O)N(c2ccc(I)cc2)C1=O (stereo not given) | 89.8% | 102% | 108% | 80.5% | 92.6% | 100% | 77.4% | 87.1% | 105% | 95.3% | 92.7% | 82.9% | 75.6% | 91% | 115% | 84.1% | 93.8% | 89.6% | 89.2% | 88% |
| O=C(OCc1ccccc1)c1ccccc1 | 107% and 90.2% | 97.9% and 93.9% | 115% and 106% | 94.9% and 90.5% | 109% and 108% | 89.6% | 111% and 79.6% | 95.3% and 86.6% | 95.1% and 96.5% | 101% | 118% and 101% | 104% | 109% and 102% | 88.2% and 102% | 91.4% | 114% and 99.1% | 108% and 103% | 107% and 94.9% | 95.6% and 85% | 104% and 91% |
| O=C1C=CC(=O)N1Cc1ccco1 | 81.7% | 97.1% | 85.1% | 94.7% | 50.9% | 102% | 67.8% | 92.1% | 104% | 89.2% | 4.25% (active) | 94.1% | 94.5% | 84% | 68.6% | 89.7% | 72.2% | 108% | 104% | 85.3% |
| O=c1[nH]c(=S)[nH]n1C(=S)n1[nH]c(=S)[nH]c1=O | 110% | 85% | 96.8% | 97.2% | 103% | 82.2% | 84.6% | 93.6% | 106% | 111% | 110% | 98.8% | 102% | 111% | 95.6% | 103% | 97.8% | 110% | 108% | 105% |
| O=[N+]([O-])c1cccc(N=Cc2ccccc2)c1 | 111% | 99.9% | 113% | 105% | 119% | 95.7% | 88.2% | 99.8% | 105% | 118% | 117% | 95.8% | 119% | 106% | 105% | 105% | 96.5% | 99.5% | 102% | 106% |
| CC(C)(C)C1=CC(=O)C(C(C)(C)C)=CC1=O | 84.3% and 103% | 90.3% and 102% | 104% and 102% | 90.2% and 97.8% | 99.7% | 83.8% and 100% | 82.5% and 88.9% | 98.5% and 91% | 93.3% and 105% | 116% | 120% and 98.9% | 105% and 107% | 94.5% and 107% | 107% and 109% | 90.2% and 105% | 108% and 94.3% | 99.6% and 104% | 87.3% and 108% | 90.5% and 85% | 105% |
| O=C(Nc1ccccc1)OCC(CN1CCCCC1)OC(=O)Nc1ccccc1 (stereo not given) | 78.4% and 103% | 96.6% and 89.9% | 81% and 92.2% | 83.6% and 110% | 106% and 105% | 76.4% | 103% | 94.1% and 94.4% | 64% and 101% | 98% | 107% | 89% | 90.8% and 109% | 30.7% and 79.2% | 60% and 86.8% | 79.2% and 94.7% | 96.5% and 97.9% | 87.5% and 96.2% | 93.7% and 93.2% | 86.6% and 108% |
| CCC(C)(O)CCC(C)(O)CC (stereo not given) | 87.1% | 108% | 102% | 93.5% | 116% | 104% | 103% | 106% | 99.3% | 108% | 105% | 99.3% | 93.6% | 109% | 130% | 99.2% | 102% | 103% | 106% | 103% |
| COc1ccc(CCNC(=S)NN)cc1OC | 99.5% | 106% | 108% | 117% | 101% | 94.8% | 102% | 106% | 109% | 112% | 106% | 101% | 124% | 114% | 200% | 96% | 103% | 95% | 108% | 104% |
| CC(=O)Oc1ccc(C(c2ccc(OC(C)=O)cc2)c2ccccn2)cc1 | 59.7% and 57% | 89.2% and 106% | 30.6% and 64.6% | 87.9% and 109% | 105% and 101% | 66.1% and 34.1% | 91.4% and 72.6% | 87% and 13.8% | 101% | 24% and 17.9% | 96.8% and 106% | 89.6% and 99.2% | 100% and 107% | 100% and 102% | 71.9% and 16.1% | 104% and 99.3% | 92.1% | 100% and 75.6% | 96.1% and 88.3% | 95.1% and 69.3% |
| Clc1ccc2c(c1)N(C1CCCN(Cc3ccccc3)C1)c1ccccc1S2 (stereo not given) | 61.9% | 82.1% | 31.1% | 82.1% | 25.4% | 51.7% | 14.9% | 35% | 61.8% | 3.47% (active) | 74.1% | 18.5% | 78.4% | 51.8% | -15.7% (active) | 39.2% | 77.6% | 40.8% | 55.1% | -26.9% (active) |
| O=C1c2ccccc2C(c2ccccc2)C1c1ccccc1 (stereo not given) | 91% | 101% | 92.5% | 98.6% | 95.8% | 80.2% | 86.2% | 91.3% | 107% | 101% | 104% | 77.2% | 99.5% | 89.1% | 102% | 97.9% | 94.8% | 101% | 96.3% | 97.7% |
